Bioassay records: PubChem, National Center for Advancing Translational Sciences (NCATS)
TSHR antagonist – human thyrotropin receptor antagonism | P16473 | TSHR-expressing cells, TSH-stimulated cAMP HTRF, 2 h; hits give low values | AID 504810 | 330,000 tested, 0.2% active | activity change, negative = inhibition, % at 11.5 µM;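 active = activity change below a set negative limit, meaning inhibition stronger than a set level, cut at about -70% in these data; inconclusive = activity change between two set negative limits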; also: % is scaled to controls: 0 for no effect and ±100 for the full control effect
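TSHR-expressing cells were treated with compounds, then stimulated with TSH at EC80 (4nM final) for 2 hours at 37 deg C. Cellular cAMP was measured by HTRF competition between lysate cAMP and cAMP-d2 for a cryptate-labelled anti-cAMP antibody.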
PTAP TSG101 blk – blocks PTAP/TSG101 interaction to inhibit HIV-1 budding | Q99816 | Fluorescence polarization, FITC-PTAP peptide / Tsg101 binding | Potency, µM (series often up to 115 µM), inactives show top-dose activity change, negative = inhibition, most hits filed as inhibitors | 340,000 tested, under 10 active; active = well fitted inhibition curve with a large enough effect in the main read-out, with a control signal flat, not every such curve was filed as active; inconclusive = small, poorly fitted or top-dose-only effect, or effect the other way, or a change in a side signal; inactive = no such curve, though single readings can be large or run the other way; also: potency is read from the fitted curve at half-maximal effect; % of control where 0% means no effect
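Fluorescence polarization binding of Tsg101 binding domain (10 uM final) to FITC-labeled PTAP peptide (50 nM final) in HEPES pH 7.5 buffer with NaCl, Tween 20, EDTA, TCEP. Compounds added before peptide; binding 20 min at RT.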
uPA generation – inhibitors of cell surface uPA generation | cell surface uPA generation assay, qHTS | 330,000 tested, 0.31% active | AID 540303 | Potency, µM (top dose mostly 38.3 µM), without a hit: at the top dose activity change, negative = inhibition, usual class: inhibitors; active = well fitted inhibition curve with a large enough effect; inconclusive = small, poorly fitted or top-dose-only effect; inactive = no such curve, though single readings can be large or run the other way; tested in mouse RAW 264.7 cells; also: potency is read from the fitted curve at half-maximal effect; % is scaled to controls: 0 for no effect and ±100 for the full control effect; nearly all actives have a fitted effect of over 55% in size
VDR inhibitor – inhibitors of human vitamin D receptor; P11473; VDR-SRC2-3 peptide fluorescence polarization, 2 h; Potency, µM, inactives show max response, negative = inhibition, hits mostly inhibitors; 400,000 tested, 0.93% active; AID 504847; also: potency is read from the fitted curve at half-maximal effect; % is scaled to controls: 0 for no effect and ±100 for the full control effect
Target sequence (P11473 whole entry, looked up): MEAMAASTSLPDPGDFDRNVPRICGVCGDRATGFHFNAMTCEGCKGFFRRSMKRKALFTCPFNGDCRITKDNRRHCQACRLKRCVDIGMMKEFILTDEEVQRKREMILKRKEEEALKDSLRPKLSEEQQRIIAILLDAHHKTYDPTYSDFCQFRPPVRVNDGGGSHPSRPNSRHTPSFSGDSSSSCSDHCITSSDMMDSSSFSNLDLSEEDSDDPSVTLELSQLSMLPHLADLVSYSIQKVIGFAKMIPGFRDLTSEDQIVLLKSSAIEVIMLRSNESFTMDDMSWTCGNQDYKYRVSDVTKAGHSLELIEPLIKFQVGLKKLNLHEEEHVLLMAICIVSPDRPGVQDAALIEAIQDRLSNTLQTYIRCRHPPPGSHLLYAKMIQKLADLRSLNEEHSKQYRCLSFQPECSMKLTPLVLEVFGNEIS
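Inhibition of the VDR/SRC2-3 peptide interaction is quantified by fluorescence polarization. Compounds (23 nl, pintool) incubate with the reagents for 2 hours at ambient room temperature.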
PLK1 PBD inh – inhibitors of human PLK1 polo-box domain binding. AID 720504. P53350. Potency, µM, inactives show max response, negative = inhibition, most hits filed as inhibitors. Plk1 PBD binding of FITC phosphopeptide, fluorescence polarization. 360,000 tested, 2.8% active; also: potency is read from the fitted curve at half-maximal effect; series mostly up to about 57 µM; % is scaled to controls: 0 for no effect and ±100 for the full control effect; nearly all actives have a fitted effect of over 65% in size
An asterisk follows results filed as active; u = inconclusive; x = no result given; ! = a repeat was not active. Rows were chosen to be rich in hits. Some 3.1% of all compounds tested hit in one or more screens of this group. Unless noted, calls follow the shape of the dose curve; as a rule, active = well fitted curve in the direction sought with a large enough effect; inconclusive = small, poorly fitted or top-dose-only effect, or another doubt; inactive = no such curve, though single readings can be large; an effect the other way counts as inactive or inconclusive.

SMILES | TSHR antagonist | PTAP TSG101 blk | uPA generation | VDR inhibitor | PLK1 PBD inh
CCC(=O)Nc1ccc(Cl)c(NC(=S)NC(=O)c2cc3ccccc3o2)c1 | 36.4 | 0.0% | -11.5% | -23.2% | -21.4%
Cn1nnnc1Sc1ncnc2scc(-c3ccc(C(F)(F)F)cc3)c12 | 6.1 | -4.4% | u | -16.8% | x
CCOC(=O)c1cc([N+](=O)[O-])cc([N+](=O)[O-])c1Sc1ncnc2nc[nH]c12 | x | -1.4% | -9.1% | 50.1µM* | 21.2µM*
Cc1cc(NC(=S)N(Cc2ccc(Cl)cc2)Cc2ccc(C(=O)O)cc2)ccc1Cl | -7.0 | 0.7% | -15.6% | -12.6% | 29.9µM*
Cc1oc2ncn(CC(C)C)c(=O)c2c1C(=O)NCCCN(Cc1ccccc1)C(C)C | x | x | x | 22.1% | x
COc1ccc(N2CCN(C(=O)c3[nH]c4ccc(OC)cc4c3C)CC2)cc1 | -7.9 | 0.2% | 6.4% | -21.3% | 26.7µM*
CCOc1cc(/C=C2/C(=O)N(c3ccccc3)N=C2C)ccc1OC(=O)c1cccs1 | -11.0 | -5.4% | x | u | 2.12µM*
CC1=NOC(=O)/C1=C\c1ccc(-c2ccc(Br)cc2C(=O)O)o1 | -2.1 | -1.4% | 1.5% | 79.4µM* | 2.67µM*
COC(=O)c1ccc(C(=S)N2CCCCC2)cc1 | -6.5 | -2.9% | 2.5% | 35.2% | -12.5%
COc1ccc(OCC(=O)NCc2ccc(Cl)cc2)cc1 | 24.4 | 0.9% | 0.3% | 3.4% | -11.1%
CC1(C)CC(=O)C2=C(C1)NC(Nc1nc3ccccc3o1)=NC2c1ccccc1Cl (stereo not drawn) | x | x | x | -5.4% | x
CC(=O)c1cc(C#N)c(N2CCCC2)nc1C | -13.3 | -0.6% | -5.7% | u | 29.9µM*
O=C1C(NS(=O)(=O)c2cccs2)=C(N2CCOCC2)C(=O)c2ccccc21 | 9.9 | 0.4% | -1.6% | -4.4% | -9.4%
c1ccc2c(-c3cc(NCc4ccncc4)n4nccc4n3)cccc2c1 | x | x | x | x | -5.2%
CCOc1ccc(-n2c(CC)nc3c(cnn3-c3ccc(Cl)cc3)c2=O)cc1 | x | x | x | -1.2% | x
O=C(O)c1ccc(-c2ccccc2Cl)o1 | 6.3 | 0.1% | 0.3% | 141µM*! | -9.7%
COc1ccccc1Nc1nc(N)nc(CSc2ncccn2)n1 | 1.5 | -4.3% | 7.9% | -14.2% | 26.7µM*
O=[N+]([O-])c1ccc(CS(=O)c2ccccc2)cc1 (stereo not drawn) | x | -0.7% | 3.4% | u | u
C[C@H]1CN([C@@H](C)CO)C(=O)CCCn2nncc2CO[C@H]1CN(C)S(=O)(=O)c1ccc(Oc2ccccc2)cc1 | x | x | x | x | -2.7%
COc1ccc(NC(=O)N2CCCC3(CCN(S(=O)(=O)c4ccccc4)CC3)C2)cc1 | x | x | x | 3.3% | x
N#CC1=C(N)NC(=S)C(C(N)=O)C1c1ccc([N+](=O)[O-])cc1 (stereo not drawn) | -3.2 | -0.2% | 7.2% | 79.4µM* | 26.7µM*
Cc1cc(C)cc(NC(=O)C2CCN(C(=O)[C@@H]3Cc4ccccc4CN3)CC2)c1 | 2.5 | -9.8% | 4.4% | u | 4.74µM*
O=C(CSc1nnc(SCc2ccc(Cl)cc2)s1)N/N=C/c1ccc(C(=O)O)cc1 | -6.1 | -6.1% | -0.3% | -6.7% | 67µM*
O=C(COc1ccc2ccccc2c1)NCCNC(=O)COc1ccc2ccccc2c1 | 0.3 | -4.5% | 4.8% | 6.2% | -1.2%
O=C(c1[nH]c(C(F)(F)F)nc1-c1ccccc1)N1CCN(c2ccccn2)CC1 | x | x | x | x | -8.9%
SMILES | TSHR antagonist | PTAP TSG101 blk | uPA generation | VDR inhibitor | PLK1 PBD inh
C[C@@]12CCC[C@H]1C1CC[C@H]3C[C@H](O)CC[C@]3(C)C1CC2 (stereo partly drawn) | x | x | x | 3.6% | x
CCOC(=O)c1sc(=S)n(-c2ccc(OC)cc2)c1C | -4.7 | -2.1% | -3.7% | -6.0% | -4.0%
CCCOC1CCCN(C(=O)c2ccc(OC3CCN(C(=O)CCOC)CC3)cc2)C1 (stereo not drawn) | 6.4 | x | 4.8% | -12.4% | -2.5%
COc1ccc(CNC(=O)CCNS(=O)(=O)c2cc(Br)cnc2N)cc1 | 6.0 | -5.8% | 9.5% | u | 3.36µM*
CCc1ccccc1N(CC)C(=O)Cn1nc(Cc2ccncc2)c2ccccc2c1=O | x | x | x | -18.5% | x
Fc1ccccc1/C=C1\CCCC2=C1NC(=S)NC2c1ccccc1F (stereo not drawn) | -5.3 | -3.2% | 0.6% | -7.4% | 18.9µM*
